From PubChem BioAssay (NCI)
About 79,000 compounds went through this panel and 15% of them were active in at least one assay; those are over-represented in the sample as a whole. Values without a mark were called inactive. Calls of active or inactive are those of the source. Cut-off read from the data, not from the text of the source: active = growth inhibition above about 70%; inactive = the rest.

Tests used:
[1] = NCI Yeast Anticancer Drug Screen. Data for the rad50 strain (AID 155);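 note: 0% = growth of vehicle-only cultures of the same strain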; conditions: S. cerevisiae rad50 strain growth inhibition, stronger effect = higher value
In short: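 Yeast carrying a defined DNA repair defect were exposed to test compounds, and growth was compared with vehicle-treated controls to give percent inhibition.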

[2] = NCI Yeast Anticancer Drug Screen. Data for the mec2-1 strain (AID 157); conditions: S. cerevisiae mec2-1 strain, stronger effect = higher value
In short: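 mec2-1 yeast strain, carrying an alteration in DNA damage repair or cell cycle control, was exposed to compounds; growth inhibition was measured relative to vehicle-treated controls.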

[3] = NCI Yeast Anticancer Drug Screen. Data for the sgs1 mgt1 strain (AID 161);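 note: 0% = growth of cultures given vehicle only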; conditions: S. cerevisiae sgs1 mgt1 strain, stronger effect = higher value
In short: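 Yeast cells carrying a defined DNA-repair defect were exposed to test compounds. Growth inhibition was measured relative to vehicle-treated controls.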

[4] = NCI Yeast Anticancer Drug Screen. Data for the cln2 rad14 strain (AID 165);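 note: 0% = growth equal to vehicle treated cultures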; conditions: S. cerevisiae cln2 rad14 strain, stronger effect = higher value
In short: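 Yeast carrying cln2 and rad14 alterations (cell cycle control and DNA damage repair) were exposed to compounds. Growth inhibition was measured against vehicle-treated controls.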

[5] = NCI Yeast Anticancer Drug Screen. Data for the bub3 strain (AID 167); conditions: S. cerevisiae bub3 mutant strain, stronger effect = higher value
In short: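 Compounds were applied to a genetically altered yeast strain carrying a cell-cycle control defect. Growth inhibition was scored against vehicle-treated controls.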

[6] = NCI Yeast Anticancer Drug Screen. Data for the mlh1 rad18 strain (AID 175); conditions: S. cerevisiae mlh1 rad18 strain growth inhibition, stronger effect = higher value
In short: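 Growth inhibition of the yeast strain was measured after compound exposure and expressed relative to vehicle-treated controls. The strain carries defined defects in DNA damage repair.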

[7] = at 5.0 µM (retest, dose inferred, filed as 0.5)
[8] = at 50.0 µM (retest, dose inferred, filed as 5.0)

Structure (SMILES) | growth inhibition [1, 7] | growth inhibition [1, 8] | growth inhibition ([1]; at 50.0 µM) | growth inhibition [2, 7] | growth inhibition [2, 8] | growth inhibition ([2]; at 50.0 µM) | growth inhibition [3, 7] | growth inhibition [3, 8] | growth inhibition ([3]; at 50.0 µM) | growth inhibition [4, 7] | growth inhibition [4, 8] | growth inhibition ([4]; at 50.0 µM) | growth inhibition [5, 7] | growth inhibition [5, 8] | growth inhibition ([5]; at 50.0 µM) | growth inhibition [6, 7] | growth inhibition [6, 8] | growth inhibition ([6]; at 50.0 µM)
Nc1ccc(CSc2ccc(Cl)cc2)cc1Cl | -3% | 99% (active) | 37% | -5% | 99% (active) | 3.9% | -6% | 98% (active) | 40.9% | -16% | 99% (active) | -24.7% | 32% | 99% (active) | 4.35% | 1% | 99% (active) | 13.7%
Cc1cc2oc3c(ccc(=O)n3C)c(=O)c2c(C)c1Cl | 9% | 38% | 53.7% | 10% | 23% | 29.4% | 22% | 21% | 54.8% | 20% | 13% | 25.9% | 18% | 10% | 30.2% | 11% | 48% | 17.9%
O=C1C=C(Cl)C(=O)C2=C1CCCC2 | 10% | 89% (active) | 95.2% (active) | 11% | 98% (active) | 70.8% (active) | 8% | 98% (active) | 61.1% | -1% | 48% | 59.2% | 1% | 98% (active) | 99.2% (active) | 20% | 98% (active) | 93.9% (active)
CC(C)c1ccc(C(C)C)c(O)c1O | 13% | 72% (active) | 82% (active) | 24% | 73% (active) | 87.3% (active) | 22% | 79% (active) | 88% (active) | 21% | 63% | 53.2% | 7% | 67% | 87.2% (active) | 7% | 94% (active) | 69.8%
O=c1ssc(=Nc2ccc(Cl)cc2)n1-c1ccc(Cl)cc1 | 77% (active) | 99% (active) | 98.5% (active) | 57% | 99% (active) | 99.4% (active) | 95% (active) | 99% (active) | 98.2% (active) | 16% | 99% (active) | 87.9% (active) | 74% (active) | 99% (active) | 99.5% (active) | 30% | 99% (active) | 98% (active)
Oc1ccc2cc(Br)ccc2c1 | 8% | 98% (active) | 54.1% | 0% | 99% (active) | 99% (active) | 2% | 97% (active) | 45.1% | -2% | 98% (active) | 56.4% | 4% | 99% (active) | 99% (active) | 3% | 99% (active) | 98.8% (active)
COc1ccc(CN2CCCN(Cc3ccc(OC)cc3)C2Cc2cc(Cl)ccc2OC)cc1 | -3% | 58% | 82.4% (active) | -3% | 61% | 48.8% | -44% | 63% | 80.7% (active) | -6% | 19% | 33.4% | -5% | 56% | 56.5% | 18% | 85% (active) | 77.8% (active)
O=S(=O)(c1ccccc1)n1cc(C[P+](c2ccccc2)(c2ccccc2)c2ccccc2)c2ccccc21 | 21% | 99% (active) | 99.3% (active) | -1% | 99% (active) | 99.5% (active) | 20% | 98% (active) | 99.5% (active) | 8% | 99% (active) | 98.1% (active) | 10% | 99% (active) | 99.4% (active) | 27% | 99% (active) | 99.3% (active)
CCCOC(=O)CCCC(=O)N(CC)CC | 1% | -10% | 10.7% | 0% | 1% | -7.7% | 0% | -9% | -25.1% | -5% | 0% | 71.5% (active) | -4% | -3% | -0.6% | -5% | -11% | 19.5%
O=C1c2cccc3cc4ccccc4c(c23)C(=O)N1CCCNCCNCCCN1C(=O)c2cccc3cc4ccccc4c(c23)C1=O | 94% (active) | 98% (active) | 90.1% (active) | 96% (active) | 98% (active) | 85.2% (active) | 96% (active) | 98% (active) | 86.5% (active) | 83% (active) | 98% (active) | 88% (active) | 98% (active) | 98% (active) | 87.8% (active) | 94% (active) | 97% (active) | 91% (active)
Clc1ccc(-c2nnn3ccccc23)cc1 | 4% | 8% | 95.3% (active) | 12% | 9% | 93.5% (active) | -3% | 12% | 95.8% (active) | 4% | 10% | 28.6% | 2% | 5% | 91.7% (active) | 13% | 51% | 94.1% (active)
COC(=O)c1ccccc1CC(Cc1ccc2c(c1)CCC2)C(=O)OC (configuration not stated) | 20% | 27% | 35% | 12% | 14% | 16.9% | 10% | 20% | 29.6% | 9% | -2% | 13.7% | 16% | 27% | 12.3% | 16% | 15% | 4.25%
N#Cc1ccc(C2Oc3ccc(Cl)cc3C=C2[N+](=O)[O-])cc1 (configuration not stated) | 98% (active) | 99% (active) | 84.7% (active) | 100% (active) | 99% (active) | 75.7% (active) | 100% (active) | 99% (active) | 91.2% (active) | 98% (active) | 98% (active) | 88.7% (active) | 98% (active) | 98% (active) | 75.6% (active) | 99% (active) | 99% (active) | 83.3% (active)
COC1CC(C)(NC(C)=O)C2OC(c3ccccc3)OCC2O1 (configuration not stated) | -5% | -16% | 81.8% (active) | -11% | -15% | 81.2% (active) | -7% | -24% | 71.9% (active) | -40% | 10% | 75.5% (active) | -21% | -8% | 82.7% (active) | -1% | -3% | 70.4% (active)
Cc1ccc(O)cc1CCCCO | 2% | -4% | -7.45% | 0% | -1% | -2.1% | -1% | -2% | -3.55% | -2% | 7% | 74.6% (active) | -11% | 0% | -5.95% | 0% | -2% | -3.45%
ON(Cc1ccccc1)C(=S)c1ccccc1 | 23% | 98% (active) | 91.3% (active) | 19% | 99% (active) | 92.8% (active) | 24% | 98% (active) | 91.5% (active) | 1% | 92% (active) | 89.3% (active) | 31% | 98% (active) | 89% (active) | 25% | 98% (active) | 90.7% (active)
CCN(CC)CCOC(=O)C1CCCCC1C(=O)C1CCCCC1 (configuration not stated) | -3% | 3% | 29.4% | -3% | 0% | -1.6% | -7% | 5% | 21.4% | -2% | 8% | 34.5% | -3% | 14% | 0.85% | 1% | 1% | 11.7%
O=S(=O)(O)c1ccc2c(c1)C1C(C3C2C2(Cl)C(Cl)=C(Cl)C3(Cl)C2(Cl)Cl)C2(Cl)C(Cl)=C(Cl)C1(Cl)C2(Cl)Cl (configuration not stated) | -7% | 80% (active) | 85.9% (active) | -8% | 94% (active) | 89.9% (active) | -19% | 77% (active) | 81% (active) | 34% | 89% (active) | 83.7% (active) | 21% | 91% (active) | 88.6% (active) | 23% | 93% (active) | 84.4% (active)
CCCCCCCCCCCC#CCCCCC(=O)O | 87% (active) | 94% (active) | 56.8% | 95% (active) | 97% (active) | 62.5% | 93% (active) | 96% (active) | 83.7% (active) | 27% | 91% (active) | 61% | 96% (active) | 95% (active) | 67.7% | 96% (active) | 95% (active) | 60%
